Assay outcomes (PubChem)
IMPase Li inh = IMPase inhibition in cells with lithium potentiation. 210,000 tested, 0.35% active. Potency, µM (doses to about 59.4 µM), without a hit: top-dose activity, negative = IMPase inhibition, hits mostly inhibitors. AID 1457. CHO-M1 cells, IP1 TR-FRET (IP-One), carbachol + lithium;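 note: IP1 builds up when IMPase is blocked and the TR-FRET signal falls; potency is the fitted concentration of half-maximal effect; plate controls were basal vehicle for no effect and high inhibitor control for full effect; nearly all actives have a fitted effect of over 50% in size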
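IP1 accumulation measured by competitive TR-FRET in lysed CHO-M1 cells after 30 min compound exposure at 37C, with a small lithium addition to potentiate weak responses. Hill-equation AC50 from ratio and donor-channel data.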
Lamin A splicing = changes lamin A minigene splicing in HeLa cells | 200,000 tested, 0.01% active | HeLa LMNA splicing GFP/RFP minigene ratio, 48 h | Potency, µM (doses to about 46.1 µM), inactives show at the highest dose ratio change, negative = inhibition, actives largely listed as inhibitors | AID 1487; active = well fitted inhibition curve with a large enough effect in the signal ratio, with a control signal flat, not every such curve was filed as active; inconclusive = small, poorly fitted or top-dose-only effect, or effect the other way, or a change in a side signal; the % refers to the signal ratio; note: potency is the fitted concentration of half-maximal effect; % is set by controls: 0 for no effect and ±100 for the full control effect
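Read-out is the ratio of GFP to DsRed2 object intensity, acquired by 488 nm laser-scanning cytometry on HeLa lamin A-EGFP minigene reporter cells. Compound incubation 48 hrs at 37 °C in Opti-MEM with 2% FBS; DMSO 0.5% final.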
IMPase inh = IMPase inhibition in cells. inhibition (IP1 accumulation), % at 46.1 µM. CHO-M1 cells, IP1 accumulation, HTRF TR-FRET ratio. AID 901. 120,000 tested, under 10 active. P97697; active = well fitted curve in the direction sought with a large enough effect in the signal ratio, not every such curve was filed as active; inconclusive = small, poorly fitted or top-dose-only effect, or a change in a side signal; inactive = no such curve, though single readings can be large or run the other way; the % refers to the signal ratio;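 note: cells stimulated with carbachol in lithium chloride buffer; plate controls were DMSO basal wells for no effect and reference inhibitor wells for full effect; higher means more IMPase inhibition seen as more IP1 and lower FRET ratio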
Target sequence (P97697 whole entry, looked up): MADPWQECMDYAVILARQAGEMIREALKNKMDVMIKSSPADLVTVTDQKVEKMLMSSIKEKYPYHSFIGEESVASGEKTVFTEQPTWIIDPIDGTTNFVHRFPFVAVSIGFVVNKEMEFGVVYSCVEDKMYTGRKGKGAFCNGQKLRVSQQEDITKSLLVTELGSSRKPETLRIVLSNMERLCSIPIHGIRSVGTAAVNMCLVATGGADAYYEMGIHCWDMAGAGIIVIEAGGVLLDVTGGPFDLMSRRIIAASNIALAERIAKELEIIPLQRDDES
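CHO-M1, 2000 cells/well, cultured 16–30 h; cpd up to 46 uM; carbachol (50 uM solution, stimulation buffer w/ 50 mM LiCl, pH 7.4), 30 min 37C; IP-One TR-FRET, 10 min RT; Ex 320/Em 665, 620; Hill-fit AC50.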
HTT aggregate = mutant huntingtin aggregation inhibition; AID 1688; PC12 HttQ103-GFP aggregates, Acumen cytometry, 40 h; Potency, µM (doses to about 46.1 µM), for inactives: at the top dose activity change, negative = inhibition, most hits filed as inhibitors; 220,000 tested, 1.1% active; note: potency is the fitted concentration of half-maximal effect; % is set by controls: 0 for no effect and ±100 for the full control effect; nearly all actives have a fitted effect of over 60% in size
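PC12/HTTQ103-GFP, ecdysone-inducible; teb 100 nM; cpd qHTS titration; GFP aggregates read on laser cytometer, Ex 488/Em 500-530 nm.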
HTT cytoprotect = cytoprotection in Huntington HTT-Q103 PC12 cell model; PC12 HTT-Q103 induced, cytoprotection, ATP luminescence, 40 h; Potency, µM (top dose mostly 56.4 µM), for inactives: cytoprotection (ATP increase), hits mostly activators; 230,000 tested, 0.14% active; AID 1471; note: potency is the fitted concentration of half-maximal effect; % of control where 0% means no effect; nearly all actives have a fitted effect of over 45% in size
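Stable PC12 Q103-GFP cells in serum-supplemented, phenol red-free DMEM; induction by tebufenozide at 100 nM final; compound dose series; cell viability quantified luminescently from ATP.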
NPSR antag = antagonists of human neuropeptide S receptor cAMP signaling; 220,000 tested, 1% active; Potency, µM (doses to about 38.3 µM), for the others: top-dose activity change, negative = inhibition, usual class: inhibitors; CHO-NPSR cells, cAMP TR-FRET, antagonist mode; Q6W5P4; note: potency is the fitted concentration of half-maximal effect; % is set by controls: 0 for no effect and ±100 for the full control effect; nearly all actives have a fitted effect of over 50% in size
* marks the source's active call; other numbers are inactive results; [ ] = remark or other dose. Most compounds without a hit are left out; they make up all but 1.6% or so of the library. Unless noted, calls come from the whole dose curve; as a rule, active = well fitted curve in the direction sought with a large enough effect; inconclusive = small, poorly fitted or top-dose-only effect, or another doubt; inactive = no such curve, though single readings can be large; an effect the other way counts as inactive or inconclusive.

How did O=c1c2c3nc4ccccc4nc3n(/N=C/c3cccs3)c2ncn1-c1ccccc1 do in these assays?
IMPase Li inh: 8.4%[38.3 µM]; Lamin A splicing: -9.9%; IMPase inh: -4.2; HTT aggregate: 1.78µM*; HTT cytoprotect: -8.3%[0.074 µM]; NPSR antag: inconclusive

What do the screens show for `CCC(=O)Nc1ccc(-c2cc(-c3ccccc3)nc(-c3ccc(NC(=O)CC)cc3)n2)cc1`?
IMPase Li inh: 10µM*; Lamin A splicing: 9.4%; IMPase inh: inconclusive; HTT aggregate: -2.9%; HTT cytoprotect: -33.8%; NPSR antag: 2.9%[46.1 µM]

Results for O=[N+]([O-])c1ccc([C@@H](Nc2ccccc2)c2ccc3cccnc3c2O)cc1 ?
IMPase Li inh: -1.6%; HTT cytoprotect: -5.1%[10 µM]

What do the screens show for `On1onc2c3cc(-c4ccccc4)nc3ccc21`?
IMPase Li inh: 40.5%[38.3 µM]; Lamin A splicing: inconclusive; IMPase inh: inconclusive; HTT aggregate: -13.9%; HTT cytoprotect: -2.9%; NPSR antag: 12.6µM*

What do the screens show for `COCCCNc1c2c3c(cccc3[nH]c1=O)C(=O)c1ccccc1-2`?
IMPase Li inh: -11.7%[38.3 µM]; Lamin A splicing: inconclusive; IMPase inh: -3.1; HTT aggregate: 10µM*; HTT cytoprotect: -39.9%; NPSR antag: -11.7%[46.1 µM]

What do the screens show for `C=CCNc1ncnc2c1cnn2-c1ccc(C)cc1C`?
IMPase Li inh: 21.2%[38.3 µM]; Lamin A splicing: -20.0%; IMPase inh: -2.1; HTT aggregate: -27.1%; HTT cytoprotect: -4.6%[10 µM]; NPSR antag: -9.9%[46.1 µM]

What do the screens show for `COc1cccc(/C=N/Nc2nc(Nc3ccccc3)nc(-n3nc(C)cc3C)n2)c1O`?
IMPase Li inh: 33.4%[38.3 µM]; Lamin A splicing: inconclusive; IMPase inh: 9.3; HTT aggregate: 1.12µM*; HTT cytoprotect: -98.4%[10 µM]; NPSR antag: 2.51µM*

Results for O=C1N/C(=N\N=C\c2ccc3ncccc3c2)SC1Cc1ccc(SC(F)F)cc1 (stereo not given) ?
IMPase Li inh: 6.4%[38.3 µM]; Lamin A splicing: -2.6%; IMPase inh: -2.6; HTT aggregate: 32.3%; HTT cytoprotect: -45.7%; NPSR antag: -24.7%[46.1 µM]

Results for Cc1ccc2[nH]c(=O)c(CN(Cc3ccc4c(c3)OCO4)Cc3nnnn3C3CCCC3)cc2c1 ?
IMPase Li inh: -0.8%[38.3 µM]; Lamin A splicing: inconclusive; IMPase inh: 15.9; HTT aggregate: -5.0%[9.22 µM]; HTT cytoprotect: -26.3%[10 µM]; NPSR antag: 12.6µM*

Results for CN(C)c1ccc(/C=C/c2cccc[n+]2[O-])cc1 ?
HTT aggregate: 10.2%[9.22 µM]; HTT cytoprotect: -0.1%[10 µM]; NPSR antag: -3.0%

What do the screens show for `CCc1ccc(CN2CCc3nc(Nc4ccc5c(c4)OCCO5)ncc3C2)cc1`?
Lamin A splicing: -11.4%[46 µM]

Results for CCCCCc1cc(=O)oc2c(C(CCN3CCCCC3)c3cc(OC)c(OC)c(OC)c3)c(OC)cc(OC)c12 (stereo not given) ?
HTT aggregate: -9.0%[9.22 µM]; HTT cytoprotect: -19.9%[10 µM]; NPSR antag: 10µM*

What do the screens show for `O=C(C(Sc1ccccc1)c1ccccc1)N1CCN(c2ccccc2F)CC1` (stereo not given)?
IMPase Li inh: 15.1%[38.3 µM]; Lamin A splicing: inconclusive; IMPase inh: 2.4; HTT aggregate: 10µM*; HTT cytoprotect: -58.3%; NPSR antag: inconclusive

Results for C[C@@H]1C(=O)O[C@H]2[C@@H](O)[C@@]34[C@H]5C[C@H](C(C)(C)C)[C@@]36[C@H](OC(=O)[C@@H]6O)O[C@@]4(C(=O)O5)[C@@]12O ?
HTT cytoprotect: -2.2%

What do the screens show for `O=C(c1cccs1)N1CCc2c([nH]c3ccccc23)C1c1ccc(Cl)cc1` (stereo not given)?
IMPase Li inh: 6.7%[38.3 µM]; Lamin A splicing: inconclusive; IMPase inh: 3.0; HTT aggregate: -16.4%; HTT cytoprotect: -32.7%; NPSR antag: 10µM*
